In PubChem BioAssay (NCATS):
Records with an inconclusive call do not appear. A number with no mark means an inactive call. Calls follow the shape of the full dose curve.

Test: Cell Viability - SK-N-SH (AID 435);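 also: compound exposure lasted 40 h at 37 °C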
Settings: SK-N-SH neuroblastoma cell viability qHTS
How it was run: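 SK-N-SH neuroblastoma cells (1500/well) treated 40 h at 37 °C in complete medium; viability read as cellular ATP by CellTiter-Glo luminescence. Normalized to DMSO and 100 uM tamoxifen; AC50 from Hill fits of qHTS concentration-response.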
Potency is read from the fitted curve at half-maximal effect.

Row | SMILES | Potency [µM]
1 | CC(=O)Nc1ccccc1 | > 92
2 | CC(=O)Nc1cccc(O)c1 | > 92
3 | CCN(CC)C(=O)c1cccc(C)c1 | > 92
4 | O=C1C(c2[nH]c3ccccc3c2O)=Nc2ccccc21 | > 92
5 | Cc1c(N(C)C)c(=O)n(-c2ccccc2)n1C | > 92
6 | CC(=O)OCC(COC(C)=O)OC(C)=O | > 92
7 | COc1ccc(O)cc1 | > 92
8 | CCCCCCCC(=O)OCC(COC(=O)CCCCCCC)OC(=O)CCCCCCC | > 92
9 | C=CCNC(N)=S | > 92
10 | CC1CC(OC(=O)c2ccccc2O)CC(C)(C)C1 (configuration not stated) | > 92
11 | FC(F)(F)C(Cl)Br (configuration not stated) | > 92
12 | CCCCCC(N)=O | > 92
13 | O=C(c1ccccc1)C(O)c1ccccc1 (configuration not stated) | > 92
14 | Cc1cc(=O)[nH]c(=S)[nH]1 | > 92
15 | CCCC(O)C(CC)CO (configuration not stated) | > 92
16 | CC(=O)Nc1ccc(C(=O)O)cc1 | > 92
17 | O=C(O)CCCCC1CCSS1 (configuration not stated) | > 92
